Tau fibril FP = qHTS for Inhibitors of Tau Fibril Formation, Fluorescence Polarization; Microtubule-associated protein tau (Homo sapiens), P10636; K18 P301L tau heparin fibrillization, Alexa594 FP, 6 h; Potency, µM (titrated, usually from 57.7 µM), for inactives: at the top dose activity, negative = inhibition, usual class: inhibitors; 280,000 compounds, 0.39% hits; also: nearly all actives have a fitted effect of over 55% in size
Target sequence (P10636 561-689 P618L limits assumed): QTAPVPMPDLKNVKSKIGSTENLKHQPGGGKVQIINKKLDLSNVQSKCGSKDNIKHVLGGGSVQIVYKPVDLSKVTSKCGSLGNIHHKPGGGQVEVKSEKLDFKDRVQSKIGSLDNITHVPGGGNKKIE
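Recombinant K18 P301L […], labeled with Alexa 594 at 0.24 uM over 15 uM unlabeled; heparin inducer 20 uM final; 37 C, 6 hr; FP endpoint.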
ALDH1A1 block = qHTS Assay for Inhibitors of Aldehyde Dehydrogenase 1 (ALDH1A1); Potency, µM (titrated, usually from 75.3 µM), for inactives: at the top dose activity, negative = inhibition, actives largely listed as inhibitors; Purified ALDH1A1, NADH fluorescence, propionaldehyde substrate; 220,000 compounds, 7.3% hits; Aldehyde dehydrogenase 1A1 (Homo sapiens), P00352; active = well fitted inhibition curve with a large enough effect, not every such curve was filed as active; inconclusive = small, poorly fitted or top-dose-only effect, or another doubt; inactive = no such curve, though single readings can be large or run the other way;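 also: plate controls were no enzyme wells and a reference inhibitor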
Target sequence (P00352 whole entry, looked up): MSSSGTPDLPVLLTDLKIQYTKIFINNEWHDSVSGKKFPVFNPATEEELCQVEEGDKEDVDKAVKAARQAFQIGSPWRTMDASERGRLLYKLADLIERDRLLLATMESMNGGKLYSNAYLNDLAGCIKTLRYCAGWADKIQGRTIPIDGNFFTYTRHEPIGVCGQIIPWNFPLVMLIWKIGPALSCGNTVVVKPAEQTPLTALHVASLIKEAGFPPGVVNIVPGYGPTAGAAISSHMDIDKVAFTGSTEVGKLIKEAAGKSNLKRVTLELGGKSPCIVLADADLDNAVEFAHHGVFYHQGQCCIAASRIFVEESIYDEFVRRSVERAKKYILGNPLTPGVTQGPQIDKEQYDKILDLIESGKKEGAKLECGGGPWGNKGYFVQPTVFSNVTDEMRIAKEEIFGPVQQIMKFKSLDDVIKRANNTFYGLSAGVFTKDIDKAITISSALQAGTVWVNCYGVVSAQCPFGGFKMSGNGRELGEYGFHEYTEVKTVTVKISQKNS
Tau fluor cs = Counterscreen qHTS for Inhibitors of Tau Fibril Formation, Fluorescence Polarization | tau K18 P301L Alexa594 fluorescence, heparin fibrillization | Potency, µM (top dose mostly 57.7 µM), for inactives: at the highest dose activity change, negative = decrease | 280,000 compounds, 0.93% hits | AID 1463, 2008; also: nearly all actives have a fitted effect of over 55% in size
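Human tau K18 P301L (15 uM unlabeled, 0.24 uM Alexa 594-labeled) in 100 mM sodium acetate pH 7 with 20 uM heparin, 6 hr at 37 C. ThT 30 uM added, 1 hr ambient; Alexa 594 FP and total fluorescence read at 555/632 nm.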
JMJD2E inh = qHTS Assay for Inhibitors of Human Jumonji Domain Containing 2E (JMJD2E). Lysine-specific demethylase 4E (Homo sapiens), B2RXH2. JMJD2E catalytic domain, FDH-coupled NADH fluorescence (FDH is formaldehyde dehydrogenase). Potency, µM (top dose mostly 57.1 µM), inactives show at the highest dose activity change, negative = inhibition, hits mostly inhibitors. 230,000 compounds, 1.6% hits; active = well fitted inhibition curve with a large enough effect, not every such curve was filed as active; inconclusive = small, poorly fitted or top-dose-only effect, or another doubt; inactive = no such curve, though single readings can be large or run the other way;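 also: 0% = wells with enzyme and -100% = buffer wells without enzyme; nearly all actives have a fitted effect of over 50% in size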
Tau ThT inhib = qHTS for Inhibitors of Tau Fibril Formation, Thioflavin T Binding; Microtubule-associated protein tau (Homo sapiens), P10636; recombinant tau K18 P301L (four-repeat tau fragment), heparin-induced fibrillization, ThT fluorescence; Potency, µM (titrated, usually from 57.4 µM), for the others: top-dose activity, negative = inhibition, usual class: inhibitors; 270,000 compounds, 2.1% hits; AID 1460, 2008; also: nearly all actives have a fitted effect of over 55% in size
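K18 P301L tau (15 uM + 0.24 uM Alexa 594-tagged), heparin 20 uM, NaOAc pH 7, 6 h 37 C; ThT 30 uM, 1 h RT, ex 450/em 510 nm.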
HPGD block = qHTS Assay for Inhibitors of HPGD (15-Hydroxyprostaglandin Dehydrogenase). Potency, µM, inactives show top-dose activity change, negative = inhibition, most hits filed as inhibitors. 150,000 compounds, 4.3% hits. 15-hydroxyprostaglandin dehydrogenase [NAD(+)] (Homo sapiens), P15428. purified HPGD, NADH fluorescence kinetic, PGE2 substrate; active = well fitted inhibition curve with a large enough effect, not every such curve was filed as active; inconclusive = small, poorly fitted or top-dose-only effect, or another doubt; inactive = no such curve, though single readings can be large or run the other way
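NADH formation kinetics: reaction with 30 uM PGE2 and 1 mM NAD+ (final), 20 nM enzyme, Tris-HCl pH 8 with Tween 20, after 15 min compound preincubation at room temperature. Fluorescence change, last versus first of five reads.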
* = called active by the depositor; ? = inconclusive; nt = no result shown; [ ] = remark or other dose. Hits are enriched below; roughly 9.9% of the tested compounds scored in any of these assays. Unless noted, calls follow the shape of the dose curve; as a rule, active = well fitted curve in the direction sought with a large enough effect; inconclusive = small, poorly fitted or top-dose-only effect, or another doubt; inactive = no such curve, though single readings can be large; an effect the other way counts as inactive or inconclusive. Unless noted, % is scaled to controls: 0 for no effect and ±100 for the full control effect; potency is read from the fitted curve at half-maximal effect.

SMILES	Tau fibril FP	ALDH1A1 block	Tau fluor cs	JMJD2E inh	Tau ThT inhib	HPGD block
Cc1ccc(C2=NN=C(NC(=O)CSc3nncn3C)SC2)cc1	?	?	-18%	-18%	22µM*	nt
CCOC(=O)C1CCCN(C2CC(=O)N(c3cccc(C)c3)C2=O)C1 (centres undefined)	5%	?	3%	1%	-12%	-6%
O=[N+]([O-])c1ccc(Cl)c(CNc2ncnc3c2ncn3[C@@H]2CCCCO2)c1	nt	-9%[13.5 µM]	nt	nt	nt	3.5µM*
Cc1c(C(=O)N2CCCCCC2)oc2ccccc12	6%	-10%	6%	6%	0%	16µM*
O=C(O)c1ccc(B(O)O)cc1	2%	-7%	0%	5%	1%	-5%
Cc1c(Br)c([N+](=O)[O-])nn1CCCC(=O)NC(C)c1ccccc1 (centres undefined)	-4%	-9%	-12%	1%	-9%	nt
Nc1ccccc1Nc1cc(-c2ccccc2)[nH]n1	8%	?	?	20µM*	14µM*	nt
N#Cc1c(-c2ccccc2)nc(SCC(=O)N(c2ccccc2)c2ccccc2)[nH]c1=O	-8%	13µM*	-7%	-3%	?	28µM*
CCN1CCN(C(C(=O)NC2CCCCC2)c2ccc(Cl)cc2)CC1 (centres undefined)	-4%	1%	-12%	0%	-6%	5%
COc1cccc(-c2nc3c(C#N)c[nH]n3c2NC2CCCCC2)c1	-1%	nt	6%	nt	6%	nt
Cn1ccnc1SCC(=O)Nc1cccc(S(=O)(=O)N2CCCCC2)c1	-3%	-1%	-4%	20%	-4%	nt
O=C(CS(=O)(=O)c1ccc(Cl)cc1)NCCS(=O)(=O)c1ccc(Cl)cc1	-2%	2%	-2%	9%	2%	nt
O=C(NCc1ccco1)c1ccc(COc2ccc(Cl)cc2)cc1	0%	-6%	-2%	6%	0%	-24%
CCOC(=O)c1sc(=S)n(-c2ccc(F)c(F)c2)c1N	-4%	13µM*	-1%	0%	0%	?
CC(C)[C@@H](OCc1ccccc1)[C@H](C)/C=N\OC[C@@H](O)COCc1ccco1	-3%[11.6 µM]	6%[13.5 µM]	-4%[11.6 µM]	nt	-3%[11.5 µM]	nt
Cc1noc(C)c1COC(=O)CCCc1c[nH]c2ccccc12	19%	14µM*	-12%	?	-16%	?
COc1ccccc1NC(=O)C1=C(C)Nc2nnnn2C1c1ccccc1OC (centres undefined)	-2%	-6%	-4%	-14%	-11%	-6%
COc1ccc(S(=O)(=O)/N=C2/NC(=O)/C(=C\c3ccco3)S2)cc1	10%	18µM*	-1%	0%	1%	28µM*
Cc1ccc(Sc2ncccc2COC(=O)NC(C)C)cc1	-8%	-1%	-13%	-1%	-5%	nt
CN(C)c1ccc(/C=C(/C(=O)c2ccc(Cl)cc2Cl)n2cncn2)cc1	-1%	1.1µM*	-22%	-2%	?	-21%
COc1cccc(CC2(CO)CCCN(Cc3cc(F)ccc3-n3cccn3)C2)c1 (centres undefined)	6%	1%	9%[2.34 µM]	-14%	-4%	nt
O=C(Nc1ccc(S(=O)(=O)Nc2ncccn2)cc1)c1ccc2ncsc2c1	0%	7.1µM*	-14%	3.2µM*	-19%	nt
CCN(CC)CCCC(C)n1c(-c2ccccc2)nc2c(NCCO)nc(C)nc21 (centres undefined)	-5%	?	-17%	?	-12%	?
CCN(CC)S(=O)(=O)c1ccc2c(c1)nc(SC(C)C(N)=O)n2-c1ccc(OC)cc1 (centres undefined)	-4%	16µM*	-13%	-6%	-9%	-26%
CC1=CSC2=NC(=O)/C(=C\c3cccn3-c3ccccc3)C(=N)N12	-2%	22µM*	3%	4%	12%	-18%
SMILES	Tau fibril FP	ALDH1A1 block	Tau fluor cs	JMJD2E inh	Tau ThT inhib	HPGD block
Cc1ccc2nc(SCC(=O)Nc3cc([N+](=O)[O-])ccc3F)[nH]c2c1	-12%	?	?	-2%	?	-14%
c1ccc(C[n+]2csc3ccccc32)cc1	-14%	2.2µM*	-21%	?	?	14µM*
COc1cc(NC(=O)c2cc3c(s2)-c2ccccc2OC3)cc(OC)c1OC	9%	nt	6.3µM*[quencher]	nt	?	nt
Cc1ccn(CCC(=O)N2CCCC(CCC(=O)N3CCN(c4ccccn4)CC3)C2)n1 (centres undefined)	4%	?	-5%	?	-6%	nt
COc1ccccc1/C=C1\CCCC2=C1Nc1nnnn1C2c1ccccc1OC (centres undefined)	-2%	25µM*	15%	-9%	?	-16%
c1ccc(C2Oc3ccccc3C3CC(c4cccs4)=NN32)cc1 (centres undefined)	-14%	13µM*	-21%	3%	?	?
O=C(O)c1ccc(N/N=C/c2ccc(OC(=O)c3ccccc3Cl)cc2)cc1	3%	3%	?	-19%	?	25µM*
COc1ccc2c(c1)-c1nc(/N=C/c3cccc(OC)c3O)sc1CC2	-1%	11µM*	3%	2%	6%	-17%
CC1CCCCN1CCCNC(=O)CN1C(=O)c2cccnc2Oc2ccccc21 (centres undefined)	-5%	nt	-1%	nt	0%	nt
CC(O)CNCCOc1ccccc1OCc1ccccc1 (centres undefined)	-4%	-9%	-4%	?	-2%	nt
COC(=O)CN1C(=O)C(O)(CC(=O)c2ccc(F)cc2)c2ccccc21 (centres undefined)	-2%	nt	-4%	nt	-6%	nt
Cc1cccc(NC(=O)c2cnc3sc(N4CCCC4)nn3c2=O)c1C	-5%	nt	-1%	nt	-13%	nt
CCN(CC(=O)NCc1ccccn1)S(=O)(=O)c1ccc(Cl)cc1	-1%	?	4%	4%	-5%	22µM*

From PubChem BioAssay
